Holding throughout (settings): treatment time: 24 h
The test system of test [1] is A549-ACTB-RAB5A. Description: lowest phenotypically active concentration; higher = less potent. The gist of the method:
(§1)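 Live-cell features were measured per well and normalised to solvent control wells after fifteen gene-edited A549, HepG2 and WPMY1 reporter lines had been treated for 24 h at 0.3, 1, 3 or 9 µM in four wells each. A condition was deviating when ≥3 of 4 wells sat beyond the 95th percentile of control Euclidean distances. It was reproducible when the median replicate Pearson correlation exceeded the 95th percentile of non-replicates. Phenotypic activity demanded both.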

Test [2] relates to A549-CANX-COX4. Described as above. In short, it runs like this:
as §1

Test [3] relates to A549-GM130-SQSTM1. The test is described as above. The gist of the method: as §1
In test [4] the test system is A549-TP53BP1-CLTA. The test is described as above. The gist of the method:
as §1

The subject of test [5] is A549-TUBA1B-RELA. The test is described as above. In short, it runs like this:
as §1

Test [6] concerns HepG2-TP53BP1-CLTA. The test is described as above. In short, it runs like this: as §1
The subject of test [7] is A549-ACTB-RAB5A. Put plainly: phenotypically active (imaging signature differs from DMSO and reproducible) at any of 0.3-9 uM (binary (1 = active, 0 = inactive)); higher = active. The gist of the method: as §1
In test [8] the test system is A549-CANX-COX4. The test is described as above. The gist of the method:
as §1

For test [9], the system named is A549-GM130-SQSTM1. The description is as above. In short, it runs like this: as §1
In test [10] the test system is A549-TP53BP1-CLTA. Described as above. The gist of the method: as §1
The test system of test [11] is A549-TUBA1B-RELA. The description is as above. In short, it runs like this:
as §1

A further test concerns HepG2-ACTB-RAB5A. The description is as above. The gist of the method:
as §1

The next test relates to HepG2-CANX-COX4. The description is as above. In short, it runs like this: as §1
A further test has as its system HepG2-GM130-SQSTM1. The test is described as above. In short, it runs like this: as §1
The test system of test [12] is HepG2-TP53BP1-CLTA. The test is described as above. The gist of the method:
as §1

The next test deals with HepG2-TUBA1B-RELA. The description is as above. The gist of the method: as §1
The subject of another test is WPMY1-CANX-COX4. The description is as above. In short, it runs like this:
as §1

In a further test the test system is WPMY1-GM130-SQSTM1. The test is described as above. In short, it runs like this: as §1
The next test relates to WPMY1-TP53BP1-CLTA. The test is described as above. In short, it runs like this:
as §1

Another test concerns WPMY1-TUBA1B-RELA. The description is as above. In short, it runs like this: as §1

Results on 5 molecules are retold here after the supplement of paper PMC7411054.

A value given as a limit tells only on which side of the number the result lay.

`Cc1nc(Nc2ncc(C(=O)Nc3c(C)cccc3Cl)s2)cc(N2CCN(CCO)CC2)n1` [dasatinib]: the “lowest phenotypically active concentration” value was at most 0.3 µM in the test with A549-ACTB-RAB5A [1]; at most 0.3 µM in the test on A549-CANX-COX4 [2]; at most 0.3 µM in the test with A549-GM130-SQSTM1 [3]; at most 0.3 µM in the test with A549-TP53BP1-CLTA [4]; 1 µM in the test with A549-TUBA1B-RELA [5]; at most 0.3 µM in the test with HepG2-TP53BP1-CLTA [6]. For the same molecule, the phenotypically active with A549-ACTB-RAB5A [7], in the test on A549-CANX-COX4 [8], in the test on A549-GM130-SQSTM1 [9], in the test on A549-TP53BP1-CLTA [10], in the test with A549-TUBA1B-RELA [11] and in the test on HepG2-ACTB-RAB5A was 1 (active) in each case. For the same molecule, the phenotypically active in the test with HepG2-CANX-COX4, in the test with HepG2-GM130-SQSTM1, in the test on HepG2-TP53BP1-CLTA [12], in the test with HepG2-TUBA1B-RELA, in the test on WPMY1-CANX-COX4 and in the test with WPMY1-GM130-SQSTM1 was 1 (active) each time. Besides, the phenotypically active with WPMY1-TP53BP1-CLTA and in the test with WPMY1-TUBA1B-RELA was 1 (active) in each case.

With `CC(=O)Nc1ccc(C(=O)Nc2ccccc2N)cc1`, the “lowest phenotypically active concentration” value with A549-ACTB-RAB5A [1] turned out to be 1 µM; in the test with A549-CANX-COX4 [2] it was 1 µM; in the test on A549-GM130-SQSTM1 [3] it was 1 µM; with A549-TP53BP1-CLTA [4], 3 µM; with A549-TUBA1B-RELA [5], 1 µM; with HepG2-TP53BP1-CLTA [6], 1 µM. Moreover, the phenotypically active in the test on A549-ACTB-RAB5A [7], in the test with A549-CANX-COX4 [8], in the test on A549-GM130-SQSTM1 [9], in the test with A549-TP53BP1-CLTA [10], in the test with A549-TUBA1B-RELA [11] and in the test on HepG2-ACTB-RAB5A was 1 (active) each time. Moreover, the phenotypically active in the test on HepG2-CANX-COX4, in the test with HepG2-GM130-SQSTM1, in the test with HepG2-TP53BP1-CLTA [12], with HepG2-TUBA1B-RELA, with WPMY1-CANX-COX4 and in the test with WPMY1-GM130-SQSTM1 was 1 (active) each time. Moreover, the phenotypically active in the test with WPMY1-TP53BP1-CLTA and with WPMY1-TUBA1B-RELA was 1 (active) each time.

Regarding `COc1ccc2cc1Oc1ccc(cc1)C[C@H]1c3cc(c(OC)cc3CCN1C)Oc1c(OC)c(OC)cc3c1[C@H](C2)N(C)CC3` [Tetrandrine], the “lowest phenotypically active concentration” value in the test on A549-ACTB-RAB5A [1] was at most 0.3 µM; in the test on A549-CANX-COX4 [2] it was 1 µM; with A549-GM130-SQSTM1 [3] it was at most 0.3 µM; in the test with A549-TP53BP1-CLTA [4], 1 µM; with A549-TUBA1B-RELA [5] it was at most 0.3 µM; in the test on HepG2-TP53BP1-CLTA [6] it was 1 µM. For the same molecule, the phenotypically active with A549-ACTB-RAB5A [7], with A549-CANX-COX4 [8], in the test on A549-GM130-SQSTM1 [9], in the test on A549-TP53BP1-CLTA [10], with A549-TUBA1B-RELA [11] and in the test on HepG2-ACTB-RAB5A was 1 (active) each time. Further, the phenotypically active in the test on HepG2-CANX-COX4, with HepG2-GM130-SQSTM1, with HepG2-TP53BP1-CLTA [12], in the test with HepG2-TUBA1B-RELA, in the test on WPMY1-CANX-COX4 and with WPMY1-GM130-SQSTM1 was 1 (active) in each case. Further, the phenotypically active with WPMY1-TP53BP1-CLTA and in the test on WPMY1-TUBA1B-RELA was 1 (active) each time.

With `COc1ccc(-c2cc3c(C)nc(N)nc3n([C@H]3CC[C@H](OCCO)CC3)c2=O)cn1`, the “lowest phenotypically active concentration” value in the test with A549-ACTB-RAB5A [1], in the test on A549-CANX-COX4 [2], in the test on A549-GM130-SQSTM1 [3], in the test on A549-TP53BP1-CLTA [4], in the test on A549-TUBA1B-RELA [5] and with HepG2-TP53BP1-CLTA [6] was at most 0.3 µM each time. Further, the phenotypically active in the test with A549-ACTB-RAB5A [7], in the test with A549-CANX-COX4 [8], in the test on A549-GM130-SQSTM1 [9], in the test on A549-TP53BP1-CLTA [10], with A549-TUBA1B-RELA [11] and with HepG2-ACTB-RAB5A was 1 (active) in each case. In addition, the phenotypically active in the test on HepG2-CANX-COX4, in the test with HepG2-GM130-SQSTM1, in the test with HepG2-TP53BP1-CLTA [12], in the test on HepG2-TUBA1B-RELA, in the test on WPMY1-CANX-COX4 and in the test on WPMY1-GM130-SQSTM1 was 1 (active) in each case. The phenotypically active in the test on WPMY1-TP53BP1-CLTA and in the test with WPMY1-TUBA1B-RELA was 1 (active) each time.

In the case of `CO[C@@H]1[C@H](N(C)C(=O)c2ccccc2)C[C@H]2O[C@]1(C)n1c3ccccc3c3c4c(c5c6ccccc6n2c5c31)C(=O)NC4`, the “lowest phenotypically active concentration” value with A549-ACTB-RAB5A [1], with A549-CANX-COX4 [2], in the test with A549-GM130-SQSTM1 [3], in the test with A549-TP53BP1-CLTA [4], in the test on A549-TUBA1B-RELA [5] and in the test on HepG2-TP53BP1-CLTA [6] was at most 0.3 µM throughout. Moreover, the phenotypically active with A549-ACTB-RAB5A [7], in the test on A549-CANX-COX4 [8], in the test with A549-GM130-SQSTM1 [9], in the test with A549-TP53BP1-CLTA [10], in the test with A549-TUBA1B-RELA [11] and in the test with HepG2-ACTB-RAB5A was 1 (active) in each case. The phenotypically active in the test with HepG2-CANX-COX4, with HepG2-GM130-SQSTM1, with HepG2-TP53BP1-CLTA [12], in the test with HepG2-TUBA1B-RELA, in the test with WPMY1-CANX-COX4 and with WPMY1-GM130-SQSTM1 was 1 (active) each time. Further, the phenotypically active in the test on WPMY1-TP53BP1-CLTA and with WPMY1-TUBA1B-RELA was 1 (active) each time.
